“And” between values parts separate entries of the source, which are not always exact repeats. Equal entries are not always repeated. Out of some 16,000 compounds screened, about 4,000 (25%) were called active. Inconclusive results (about 26%) are left out. Calls follow the shape of the dose curve; as a rule, active = well fitted curve in the direction sought with a large enough effect; inconclusive = small, poorly fitted or top-dose-only effect, or effect the other way; inactive = no such curve, though single readings can be large or run the other way. The list is a sample of the results. A structure can be active in one record and inactive in another. Square brackets hold non-standard residues; d marks the D form. Peptide text beside a SMILES is read from it. * marks the point of attachment. ξ: configuration not given here. Cbz = O=C(OCc1ccccc1)*; PhAc = O=C(Cc1ccccc1)*; OBn = c1ccc(CO*)cc1; ξP = O=C(O)C1CCCN1
target: Cytochrome P450 2C9 (Homo sapiens) (UniProt P11712); experiment: Cytochrome panel assay with activity outcomes; conditions: recombinant CYP, pro-luciferin dealkylation, luminescence, p450-cyp2c9; series mostly up to 57.1 µM
Sequence (P11712 whole entry, looked up): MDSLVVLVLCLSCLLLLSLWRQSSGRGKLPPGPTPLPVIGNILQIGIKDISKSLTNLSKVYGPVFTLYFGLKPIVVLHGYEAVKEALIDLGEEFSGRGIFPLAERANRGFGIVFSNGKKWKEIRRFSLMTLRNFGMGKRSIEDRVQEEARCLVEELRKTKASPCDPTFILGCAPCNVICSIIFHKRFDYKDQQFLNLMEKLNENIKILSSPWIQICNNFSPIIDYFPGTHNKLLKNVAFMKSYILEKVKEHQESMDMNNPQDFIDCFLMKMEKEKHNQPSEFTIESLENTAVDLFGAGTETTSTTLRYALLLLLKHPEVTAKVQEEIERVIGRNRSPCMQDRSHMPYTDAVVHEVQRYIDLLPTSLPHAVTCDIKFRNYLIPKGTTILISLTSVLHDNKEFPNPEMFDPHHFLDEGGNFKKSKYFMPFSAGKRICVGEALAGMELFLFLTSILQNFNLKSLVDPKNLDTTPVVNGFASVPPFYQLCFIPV
% is scaled to controls: 0 for no effect and ±100 for the full control effect.

Structure (SMILES)	AC50	activity, negative = inhibition
O=C(CNC(=O)Cc1ccccc1)NCC(=O)OCc1ccccc1 (PhAc-Gly-Gly-OBn)	inactive	–
O=C1C=C(NCC2CCCO2)C2(CCCCC2)O1 (stereo not given)	inactive	–
CN(C)C(=O)c1ccc(-c2cc(N(C)Cc3ccco3)ncn2)cc1	–	0.869% [at 2.29 µM] (inactive)
NC(=O)CNCCC(c1ccccc1)c1ccccc1	inactive	–
COc1ccc(-c2nc(CSCC(=O)NCC3CCCO3)c(C)o2)cc1OC (stereo not given)	inactive	–
CC[C@@]1(O)C(=O)OCc2c1cc1n(c2=O)Cc2cc3c(CN(C)C)c(O)ccc3nc2-1	–	-1.39% [at 11.4 µM] (inactive)
CC(C)NC[C@@H](O)c1ccc(O)c2ncccc12	–	11% [at 11.4 µM] (inactive)
CC1=C(CC(=O)O)c2cc(F)ccc2/C1=C\c1ccc(S(C)=O)cc1 (stereo not given)	inactive and 12.6 µM (active)	–
CC(C)CC(C(=O)NCC1CCCO1)N(C(=O)Cn1nnc(-c2ccc(F)cc2)n1)c1cccc(C(F)(F)F)c1 (stereo not given)	7.94 µM (active)	–
CCOC(=O)c1nnn(-c2nonc2N)c1-c1ccc(C)cc1	11.2 µM (active)	–
CN(C)c1ccc(-c2nc(N3CCNCC3)c3ccccc3n2)cc1	–	0.369% [at 2.29 µM] (inactive)
O=c1c(C=Nc2ccc(Oc3ccccc3)cc2)c[nH]n1-c1cccc(Cl)n1	6.31 µM (active)	–
CCC(=O)OCC(=O)[C@@]1(OC(=O)CC)[C@H](C)C[C@@H]2[C@H]3CCC4=CC(=O)C=C[C@]4(C)[C@]3(Cl)[C@@H](O)C[C@@]21C	inactive	–
C[C@H](N)CCCC(C)(C)O	–	-15.2% [at 25.6 µM] (inactive)
COc1ccc(N(CC(=O)O)N=O)cc1	–	-1.12% [at 11.4 µM] (inactive)
CC(=O)NS(=O)(=O)c1ccc(NC(=S)NC(=O)C(C)(C)C)cc1	inactive	–
COC(=O)N1CCC2(CCN(Cc3cc(C(F)(F)F)cc(C(F)(F)F)c3)CC2)CC1	inactive	–
COc1cccc(Nc2ncc3nc(-c4cc(F)cc(F)c4)c(=O)n(CCC#N)c3n2)c1	inactive	–
COC(=O)[C@@]1(Cc2ccccc2)[C@H]2c3cc(C(=O)N4CCCC4)n(Cc4ccsc4Br)c3C[C@H]2CN1C(=O)c1ccccc1	2 µM (active)	–
COc1ccccc1CNC(=O)c1cc2c(C)nn(Cc3ccc(F)cc3)c2s1	2.24 µM (active)	–
N#C/C(=C\c1cc(Cl)cc(Cl)c1O)C(=O)NC1CCCCC1	12.6 µM (active)	–
CC(C)NC(=O)N1CCC2(CC1)CCN(C(=O)c1cccn1C)CC2	inactive	–
O=S(=O)(c1ccccc1)N1CCC[C@@]2(CCN(c3ccncc3)C2)C1	15.8 µM (active)	–

Structure (SMILES)	AC50	activity, negative = inhibition
C[C@@H]1/C=C\CC(=O)OC[C@H](C)C(=O)N2CCC[C@@H]2C(=O)OC1	–	-11.7% [at 11.4 µM] (inactive)
CC(C)Nc1nc(Oc2ccc(Cl)cc2)cc(C(F)(F)F)n1	15.8 µM (active)	–
O=C(CSc1nnc(SCc2cccc3ccccc23)s1)c1ccc2c(c1)OCO2	4.47 µM (active)	–
Cc1ccc(NC(=S)N2CCN(CCN3C(=O)c4cccc5cccc(c45)C3=O)CC2)cc1	6.31 µM (active)	–
CCOC(=O)CC(NC(=O)c1ccc(C)cc1)c1ccc(C)cc1 (stereo not given)	15.8 µM (active)	–
COC(=O)c1cc(=O)n(C2CC2)c(=NC2CC2)s1	inactive	–
C[C@@H](N)[C@@H](C)Cc1ccccc1	–	-11% [at 11.4 µM] (inactive)
COc1ccccc1-c1cncnc1NCc1cnc(C)cn1	–	14.1% [at 2.29 µM] (inactive)
COc1ccc([N+](=O)[O-])cc1NC(=S)NC(NC(=O)Cc1ccc(OC)c(OC)c1)C(Cl)(Cl)Cl (stereo not given)	1.26 µM (active)	–
COc1cccc(NC(=O)C2c3cc(OC)c(OC)cc3C(=O)N(C)C2c2cccnc2)c1 (stereo not given)	inactive	–
O=C(O)COc1c(Cl)cc(Cl)c2cccnc12	–	15.5% [at 11.4 µM] (inactive)
Cc1cc(=O)[nH]c(-n2[nH]c(C)cc2=O)n1	inactive	–
C/C(CC/C(C)=N/O)=N/O	–	-9.93% [at 11.4 µM] (inactive)
Cc1cc(N)c2ccccc2[n+]1CCCCCCCCCC[n+]1c(C)cc(N)c2ccccc21	inactive	–
O=C(Nc1ccccc1)OCc1cc(-c2ccc(Cl)cc2)on1	2.82 µM (active)	–
COCCNC(=O)CCn1nc(-c2ccc(Cl)cc2)ccc1=O	inactive	–
COc1cccc(CNCc2ccc(SC)cc2)c1OC	inactive	–
Cc1ccc(C(=O)N2CCN(c3ccc(C(F)(F)F)cn3)CC2)cc1	15.8 µM (active)	–
CCOC(=O)CNC(=O)c1cccnc1	inactive	–
COc1cc(OC)c(C2N(c3cc(C)on3)C(=O)C3CCCN32)cc1OC (stereo not given)	inactive	–
COc1ccc(CCNc2nc(-c3cccnc3)cs2)cc1OC	2.51 µM (active)	–
COc1ccc(CN(CCN(C)C)c2ccccn2)cc1	inactive	–
CCCCN(C)S(=O)(=O)c1ccc(C(=O)Nc2nnc(CSC)o2)cc1	0.794 µM (active)	–

Structure (SMILES)	AC50	activity, negative = inhibition
Cc1cccc([C@@H]2CN(C)CCc3c2cc(O)c(O)c3Cl)c1	inactive	–
Cc1[nH]c2c(C)cccc2c1CCNC(=O)c1ccc2c(c1[N+](=O)[O-])C(=O)c1ccccc1C2=O	1.12 µM (active)	–
c1cncc(CNc2nc(-c3ccoc3)nc3ccccc23)c1	–	0.547% [at 2.29 µM] (inactive)
COc1ccc(Oc2ncc3ncc(=O)n(C)c3n2)cc1	inactive	–
COC(=O)N1CCC2(CC1)CN(c1ccncc1)C2	inactive	–
CCC(CC)C(=O)c1c[nH]c(C(=O)NCCCN2CCOCC2)c1	inactive	–
N#Cc1c(N2CCCCC2)nc(N)c2c(N)nc3c(c12)CC(c1ccccc1)O3 (stereo not given)	4.47 µM (active)	–
COc1cc(CNCc2ccccn2)ccc1OCc1ccc(Cl)cc1Cl	inactive	–
O=C(CNC(=O)OCc1ccccc1)NCC(=O)N1CCCC1C(=O)OCc1ccccc1 (stereo not drawn) (Cbz-Gly-Gly-[ξP]-OBn)	inactive	–
Cc1cc(C)n(-c2cc(N3CCN(C(=O)c4ccc(C(C)(C)C)cc4)CC3)ccc2[N+](=O)[O-])n1	3.98 µM (active)	–
Clc1ccc2[nH]cc(-c3nnnn3-c3ccccc3)c2c1	5.01 µM (active)	–
CN(C)CC(O)COc1cccc(OCC(O)CN(C)C)c1 (stereo not given)	inactive	–
Cc1nc(S(=O)(=O)N2CCOCC2)c(C#N)c(C)c1Cl	inactive	–
Clc1ccc2c(c1)C=Nc1c(NCc3ccccc3)ncnc1O2	inactive	–
Cc1ccc(C(=O)c2ccc(CC(=O)O)n2C)cc1	inactive	–
CS(=O)(=O)N1CCC[C@@]2(CCN(C(=O)Nc3ccccc3)C2)C1	inactive	–
O=c1cc(-c2ccccc2)[nH]n1-c1ccc([N+](=O)[O-])cc1	10 µM (active)	–
COC(=O)N1CCC2(CCN(C(=O)Nc3ccccc3)CC2)CC1	inactive	–
CC(C)CNC(=O)O	–	-4.26% [at 11.4 µM] (inactive)
COC(=O)N1CCC2(CCCN(c3ccc(-c4ccccc4)cc3)C2)CC1	15.8 µM (active)	–
Cn1c2c(c(=O)n(C)c1=O)CN(CCN1CCNCC1)CN2	inactive	–
CS(=O)(=O)c1cnc2c(-c3ccc(F)cc3)cnn2c1N	inactive	–
NS(=O)(=O)c1cc2c(cc1C(F)(F)F)N[C@H](Cc1ccccc1)NS2(=O)=O	–	-8.84% [at 25.6 µM] (inactive)

Structure (SMILES)	AC50	activity, negative = inhibition
CN1CCN(S(=O)(=O)c2ccc3[nH]cc(C(=O)O)c(=O)c3c2)CC1	inactive	–
CCC(=O)N1CCN(C(=O)c2ccccc2)CC1	inactive	–
CCNc1ncc2nc(-c3cc(F)cc(F)c3)c(=O)n(C[C@H]3CCCO3)c2n1	inactive	–
O=C(c1ccc(Cl)c(Cl)c1)c1cc(-c2ccccn2)c(N2CCOCC2)s1	5.01 µM (active)	–
c1ccc(-n2ncc3c(NCCCN4CCOCC4)ncnc32)cc1	inactive	–
c1ccc2nc(-c3ccncc3)ccc2c1	5.01 µM (active)	–
COc1ccc2[nH]cc(CCNc3nc(-c4ccccc4CN(C)C)nc4ccccc34)c2c1	–	10.1% [at 2.29 µM] (inactive)
COCCn1c(=O)c(-c2cc(F)cc(F)c2)nc2cnc(N3CCOCC3)nc21	inactive	–
COc1ccc(-c2ccc(C(=S)N3CCN(C(C)=O)CC3)o2)cc1	3.98 µM (active)	–
CN(C)CCCc1c2ccccc2nc2ccc(Cl)cc12	–	11.6% [at 11.4 µM] (inactive)
COc1ccc(N(C(=O)COc2ccccc2OC)S(=O)(=O)c2ccc(C)cc2)cc1	1 µM (active)	–
O=C(O)C/C(=C\c1ccco1)C(=O)O	–	4.79% [at 11.4 µM] (inactive)
Cn1c(=O)c2c(nc(N3CCN(c4ccccn4)CC3)n2Cc2ccc(Cl)cc2Cl)n(C)c1=O	inactive	–
OCCn1cnc2c(SCc3ccccc3)ncnc21	–	12.5% [at 11.4 µM] (inactive)
Cc1ccc(C(=O)ON=C2CCN(S(=O)(=O)c3ccccc3)CC2)cc1	inactive	–
CC(C)N=C(N)/N=C(\N)Nc1ccc(Cl)cc1	inactive	–
O=C1CC(c2cccc(F)c2)SC(N(c2ccccc2)c2ccccc2)=N1 (stereo not given)	10 µM (active)	–
CNc1nc(-c2ccccc2C)nc2ccccc12	–	24.9% [at 2.29 µM] (inactive)
CO[C@]1(NC(=O)Cc2cccs2)C(=O)N2C(C(=O)O)=C(COC(N)=O)CS[C@H]21	–	1.75% [at 25.6 µM] (inactive)
NCCNC(=O)c1ncsc1-c1cccc(F)c1	inactive	–
O=C(Cn1ccc(=O)[nH]c1=O)Nc1ccc(C(=O)O)c(O)c1	–	-4.1% [at 11.4 µM] (inactive)
